# Measured values as given in ChEMBL document CHEMBL1201862, “PubChem BioAssay data set” (2004).
# In all, about 400,000 compounds went through this assay and about 2,100 (0.53%) were called active. Not shown: some 14% with an inconclusive outcome. The sample holds actives, similar compounds and a random draw of the others, so the mix is not that of the screen. How the calls were made is not given here.
# Target: Ataxin-2 (Homo sapiens) (UniProt Q99700)
# Assay: qHTS for Inhibitors of ATXN expression.
# Format: functional
# Chain of Ataxin-2 (Homo sapiens) (Q99700 whole entry): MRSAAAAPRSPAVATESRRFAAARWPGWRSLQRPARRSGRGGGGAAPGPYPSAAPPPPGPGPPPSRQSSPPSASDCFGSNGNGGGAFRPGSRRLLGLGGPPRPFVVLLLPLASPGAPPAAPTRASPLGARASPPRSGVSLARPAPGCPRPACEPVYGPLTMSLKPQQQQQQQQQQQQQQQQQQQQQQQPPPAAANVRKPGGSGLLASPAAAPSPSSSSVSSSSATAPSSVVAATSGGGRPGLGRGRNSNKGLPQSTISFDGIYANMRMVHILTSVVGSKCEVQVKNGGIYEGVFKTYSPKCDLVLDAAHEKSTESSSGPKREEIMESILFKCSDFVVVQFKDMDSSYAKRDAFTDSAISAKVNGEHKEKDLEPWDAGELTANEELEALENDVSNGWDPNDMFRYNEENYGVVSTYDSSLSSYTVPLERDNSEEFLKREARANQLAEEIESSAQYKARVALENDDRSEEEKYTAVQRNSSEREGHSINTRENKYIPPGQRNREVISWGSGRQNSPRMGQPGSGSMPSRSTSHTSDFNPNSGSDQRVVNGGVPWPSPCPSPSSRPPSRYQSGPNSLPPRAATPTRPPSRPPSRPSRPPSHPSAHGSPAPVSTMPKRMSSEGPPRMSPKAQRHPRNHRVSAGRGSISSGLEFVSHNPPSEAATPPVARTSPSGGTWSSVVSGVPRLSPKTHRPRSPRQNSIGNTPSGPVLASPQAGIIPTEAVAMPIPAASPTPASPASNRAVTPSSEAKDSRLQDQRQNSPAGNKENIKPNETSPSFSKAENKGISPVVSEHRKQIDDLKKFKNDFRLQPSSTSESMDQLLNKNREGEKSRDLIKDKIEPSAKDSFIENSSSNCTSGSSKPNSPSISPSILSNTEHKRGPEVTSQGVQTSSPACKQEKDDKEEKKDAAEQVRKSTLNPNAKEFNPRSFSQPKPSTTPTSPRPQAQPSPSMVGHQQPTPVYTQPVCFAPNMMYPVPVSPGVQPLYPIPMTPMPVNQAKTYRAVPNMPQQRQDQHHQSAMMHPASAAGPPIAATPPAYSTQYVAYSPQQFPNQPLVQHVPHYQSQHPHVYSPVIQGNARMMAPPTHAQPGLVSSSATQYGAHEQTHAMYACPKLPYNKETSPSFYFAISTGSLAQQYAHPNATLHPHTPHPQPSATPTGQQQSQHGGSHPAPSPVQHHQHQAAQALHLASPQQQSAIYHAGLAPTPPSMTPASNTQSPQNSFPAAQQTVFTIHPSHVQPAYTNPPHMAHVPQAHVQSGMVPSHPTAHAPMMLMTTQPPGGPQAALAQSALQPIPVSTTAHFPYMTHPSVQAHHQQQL
row,Structure (SMILES),Potency
1,Cn1c(-c2ccc(F)cc2)cnc1NCc1ccc(F)cc1F,inactive
2,N#C/C(=C\c1ccc(-c2ccccc2C(=O)O)o1)c1nc2ccccc2[nH]1,inactive
3,Cc1ccc(Nc2nc(Cl)c(C=O)s2)cc1Cl,inactive
4,CCOc1ccc(CCNC(=O)C2CCCN(c3nnc(C)c4c(C)n(-c5ccccc5)nc34)C2)cc1 (configuration not stated),31.6 µM (active)
5,NS(=O)(=O)c1ccc2nc(NC(=O)c3ccc(Br)o3)sc2c1,inactive
6,NNC(=O)c1oc2nc(-c3ccccc3)cc(-c3ccccc3)c2c1N,inactive
7,O=C(Cc1cccc2ccccc12)Nc1ccc(Br)cc1C(=O)O,inactive
8,Cc1ccc(CNCc2c(C(=O)O)n(Cc3ccc(C)cc3)c3cc(C)ccc23)cc1,22.4 µM (active)
9,CN(Cc1ccccc1)c1ccc(C(CC(N)=O)NC(=O)Cc2ccc(Br)cc2)cc1[N+](=O)[O-] (configuration not stated),35.5 µM (active)
10,COc1ccc(C2C=C(c3ccccc3)Nc3nc(NS(=O)(=O)c4ccccc4)nn32)cc1 (configuration not stated),inactive
11,CCCOc1ccc(C(=O)NNC(=S)NC(=O)CC)cc1,31.6 µM (active)
12,Cc1ccc(Sc2ccc(NC(=O)CCl)cc2)c(C)c1,39.8 µM (active)
13,Nc1ccc(SCc2nc3cccc4c3n2CCC4)cc1,inactive
14,COc1ccc(CN(C)CC(=O)Nc2ccc(SC(F)F)cc2)cc1OC,inactive
15,COc1ccc(-n2nc3c(N4CCCC(C(=O)NCc5ccc(C)cc5)C4)nnc(C)c3c2C)cc1 (configuration not stated),17.8 µM (active)
16,Cc1ccc(COc2ccsc2C(=O)NN)cc1,inactive
17,CCN(CC)c1ncnc2c1cnn2Cc1ccc(Cl)cc1,inactive
18,C=C[S+]([O-])c1sc(Cl)c(N2CCOCC2)c1[N+](=O)[O-] (configuration not stated),15 µM (active)
19,NC(=O)c1cc(S(=O)(=O)NCc2ccccc2)cs1,inactive
20,CCCCN(CC)C(=O)c1nn(-c2ccc(OC)cc2)c(=O)c2c1c1ccccc1n2C,20 µM (active)
21,Cc1ccc(-c2cc(C(=O)N3CCN(c4ncccn4)CC3)c3cc(Br)ccc3n2)o1,inactive
22,Cc1ccc(Nc2nc(-c3sc(C)nc3C)cs2)cc1,inactive
23,COc1ccc(-c2c(C)n[nH]c2-c2ccc(OC)c(C)c2O)cc1,39.8 µM (active)

row,Structure (SMILES),Potency
1,O=C(Nc1cccc(Br)c1)C1CCCC1,inactive
2,CC1Cc2ccccc2N1C(=O)COC(=O)c1ccc(N(C)C)cc1 (configuration not stated),inactive
3,CCOc1ncccc1C(=O)OCC(=O)NC(=O)NC(C)C,inactive
4,O=C(CCS(=O)(=O)c1ccccc1)Nc1nc2c(s1)COc1ccccc1-2,33.6 µM (active)
5,CC1(C)CNc2cc([N+](=O)[O-])ccc2S1,inactive
6,O=C(COC(=O)c1ccc2[nH]c3c(c2c1)CCCC3)NC1CCS(=O)(=O)C1 (configuration not stated),inactive
7,CCn1cnc2sc(C(=O)Oc3ccc(Br)cc3)c(C)c2c1=O,inactive
8,O=S(=O)(c1ccc(SCCOc2ccccc2)nc1)N1CCCC1,inactive
9,Cc1cccn2c(=O)c3cc(C(=O)NC4CCCC4)c(=N)n(C4CCCC4)c3nc12,inactive
10,COc1ccc(OC)c(/C=N/NC(=O)CNC(=O)c2ccc(S(=O)(=O)N3CCOCC3)cc2)c1,inactive
11,Cc1ncc(CO)c(/C=N/NC(=O)c2ccccc2Br)c1O,inactive
12,Cc1cc(N2CCN(C(=O)c3ccco3)CC2)n2nc(-c3cccc(Cl)c3)cc2n1,35.5 µM (active)
13,O=C(O)c1ccc(Nc2nc(-c3cc4ccccc4oc3=O)cs2)cc1O,inactive
14,Cc1cccc(NC(=O)c2ccc(N(Cc3ccccc3)S(C)(=O)=O)cc2)c1,25.1 µM (active)
15,Cc1ccc2nc(N(CCCN(C)C)C(=O)c3ccc4c(c3)CCCC4)sc2c1,39.8 µM (active)
16,COc1ccc(-c2csc(NC(=O)CCNC(=O)c3ccco3)n2)cc1OC,inactive
17,CN(C)c1ccc(/C=C/c2ccc3ccccc3n2)cc1,inactive
18,CC(C)C[C@H]1CNC(=S)N1C[C@H]1CCCN1C[C@H](CC(C)C)N1C[C@H](Cc2ccc(O)cc2)N(CC2CCCCC2)C1=S,35.5 µM (active)
19,N=c1c(C(=O)NC2CCCCC2)cc2c(=O)n3ccccc3nc2n1Cc1cccnc1,inactive
20,Cc1cccc(COC[C@H](Cc2ccccc2)N2CCN(C(=O)c3cccc(Cl)c3)CCC2=O)c1,25.1 µM (active)
21,Cn1cnnc1SCC(=O)Nc1cccc(S(=O)(=O)N2CCOCC2)c1,inactive
22,CCN(CC)c1ccc2cc(-c3nc4ccccc4n3C)c(=O)oc2c1,inactive
23,C#CCOc1ccc(C2C3=C(CC(C)(C)CC3=O)N(CC(=O)O)C3=C2C(=O)CC(C)(C)C3)cc1,inactive

row,Structure (SMILES),Potency
1,N#CCc1nc(C(c2ccccc2)c2ccccc2)no1,inactive
2,CCOC(=O)c1c(NC(=O)c2ccc(S(=O)(=O)N3CCCC(C)C3)cc2)sc2c1CC(C)(C)NC2(C)C (configuration not stated),inactive
3,CC(=O)NCCc1nc2cc(NC(=O)c3cccs3)ccc2n1C,inactive
4,COC(=O)Cc1cnc(NC(=O)CSc2nc(O)cc(C(C)C)n2)s1,inactive
5,O=C1c2oc3ccc(Cl)cc3c(=O)c2C(c2ccccn2)N1CCCN1CCOCC1 (configuration not stated),inactive
6,COc1ccc(-c2cc(C(F)(F)F)nc(SCC(=O)Nc3ccc(C(C)=O)cc3)n2)cc1,31.6 µM (active)
7,CCC(=C(c1ccc(OC)cc1)c1ccc(OC)cc1)c1cn(CC(O)CN(CCO)CCO)c2ccccc12 (configuration not stated),39.8 µM (active)
8,O=[N+]([O-])c1cncc([N+](=O)[O-])c1Nc1cccc(O)c1,22.4 µM (active)
9,COc1ccccc1N=C(NS(=O)(=O)c1ccc(C)cc1)c1ccccc1,inactive
10,Cc1ccc(/C=N/N2C(=O)c3ccccc3NC2c2ccc(C)cc2)cc1 (configuration not stated),inactive
11,CC(C)(C)NCC(O)CON=C1c2ccccc2-c2ccccc21 (configuration not stated),inactive
12,O=C1OCCN1C(=O)[C@H]1[C@H](c2ccccc2)C(c2ccc(F)cc2)=NN1c1ccc(Br)cc1,inactive
13,CC(C)CNC(=O)COC(=O)c1c2c(nc3ccccc13)/C(=C/c1cccs1)CC2,inactive
14,Cc1cc(N2CCOCC2)nc2ccc(NC(=O)CCC(=O)N3CCCC(C)C3)cc12 (configuration not stated),inactive
15,COCCCN=C(S)N1CCN(c2nc(-c3cccc(OC)c3)cs2)CC1,inactive
16,CCCOc1cccc(C2c3c(oc4ccc(F)cc4c3=O)C(=O)N2CCCN2CCOCC2)c1 (configuration not stated),inactive
17,CCOCCCn1/c(=N/C(C)=O)c(C#N)cc2c(=O)n3ccccc3nc21,inactive
18,COc1cc(NS(=O)(=O)c2ccc3ccccc3c2)c2ncccc2c1,inactive
19,COc1ccc(Oc2ccc(/C=C/C(=O)c3ccc(O)cc3)cc2[N+](=O)[O-])cc1,28.2 µM (active)
20,CC(=O)c1ccccc1NC(=O)COC(=O)CN1C(=O)C2CCCCC2C1=O (configuration not stated),inactive
21,CC(=O)c1cnc(SCc2ccc(Cl)cc2)nc1C,inactive
